# Source: the supplement of paper PMC7411054
# Structures can show the parent of a compound that is named as a salt.
# Columns and labels:
# Experiment in all cases: lowest phenotypically active concentration; higher = less potent
# Settings in all cases: treatment time: 24 h
# HepG2-ACTB-RAB5A = test system: HepG2-ACTB-RAB5A
# How it was run: (§1)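 Four wells per concentration (0.3, 1, 3 or 9 µM) were treated for 24 h in each of fifteen gene-edited reporter lines from A549, HepG2 and WPMY1 cells, then imaged live. After normalising live-cell features to solvent control wells, deviation was defined as ≥3 of 4 wells lying past the 95th percentile of control Euclidean distances. Reproducibility was defined as a median replicate Pearson correlation above the 95th percentile of non-replicates. Both had to hold for phenotypic activity.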
# HepG2-CANX-COX4 = test system: HepG2-CANX-COX4
# How it was run: as §1
# HepG2-GM130-SQSTM1 = test system: HepG2-GM130-SQSTM1
# How it was run: as §1
# HepG2-TP53BP1-CLTA = test system: HepG2-TP53BP1-CLTA
# How it was run: as §1
# HepG2-TUBA1B-RELA = test system: HepG2-TUBA1B-RELA
# How it was run: as §1
# WPMY1-ACTB-RAB5A = test system: WPMY1-ACTB-RAB5A
# How it was run: as §1
# WPMY1-CANX-COX4 = test system: WPMY1-CANX-COX4
# How it was run: as §1
# WPMY1-GM130-SQSTM1 = test system: WPMY1-GM130-SQSTM1
# How it was run: as §1
# WPMY1-TP53BP1-CLTA = test system: WPMY1-TP53BP1-CLTA
# How it was run: as §1
# WPMY1-TUBA1B-RELA = test system: WPMY1-TUBA1B-RELA
# How it was run: as §1
SMILES,lowest phenotypically active concentration (HepG2-ACTB-RAB5A),lowest phenotypically active concentration (HepG2-CANX-COX4),lowest phenotypically active concentration (HepG2-GM130-SQSTM1),lowest phenotypically active concentration (HepG2-TP53BP1-CLTA),lowest phenotypically active concentration (HepG2-TUBA1B-RELA),lowest phenotypically active concentration (WPMY1-ACTB-RAB5A),lowest phenotypically active concentration (WPMY1-CANX-COX4),lowest phenotypically active concentration (WPMY1-GM130-SQSTM1),lowest phenotypically active concentration (WPMY1-TP53BP1-CLTA),lowest phenotypically active concentration (WPMY1-TUBA1B-RELA)
Cc1ccc(C(=O)N(CCCN)[C@@H](c2oc3cc(Cl)ccc3c(=O)c2Cc2ccccc2)C(C)C)cc1,≤ 0.3 µM,≤ 0.3 µM,≤ 0.3 µM,≤ 0.3 µM,≤ 0.3 µM,≤ 0.3 µM,3 µM,≤ 0.3 µM,≤ 0.3 µM,≤ 0.3 µM
COc1cc(/C=C/C(=O)N2CCC=CC2=O)cc(OC)c1OC [Piperlongumine],3 µM,3 µM,3 µM,9 µM,3 µM,9 µM,9 µM,3 µM,9 µM,9 µM
Cc1cnc(NC(=O)Nc2cc(Br)c(C)cc2OC[C@@H]2CNCCO2)cn1,3 µM,9 µM,1 µM,1 µM,1 µM,≤ 0.3 µM,1 µM,3 µM,1 µM,1 µM
COCC(=O)O[C@]1(CCN(C)CCCc2nc3ccccc3[nH]2)CCc2cc(F)ccc2[C@@H]1C(C)C [mibefradil],9 µM,9 µM,9 µM,9 µM,3 µM,9 µM,9 µM,9 µM,9 µM,9 µM
COC(=O)Nc1nc2ccc(C(=O)c3cccs3)cc2[nH]1 [Nocodazole],≤ 0.3 µM,≤ 0.3 µM,≤ 0.3 µM,≤ 0.3 µM,≤ 0.3 µM,≤ 0.3 µM,≤ 0.3 µM,≤ 0.3 µM,≤ 0.3 µM,≤ 0.3 µM
CC(C)(C)c1cnc(CSc2cnc(NC(=O)C3CCNCC3)s2)o1,≤ 0.3 µM,≤ 0.3 µM,≤ 0.3 µM,≤ 0.3 µM,≤ 0.3 µM,≤ 0.3 µM,≤ 0.3 µM,≤ 0.3 µM,≤ 0.3 µM,≤ 0.3 µM
O=C1NC(=O)[C@@H](c2cn3c4c(cccc24)CCC3)[C@@H]1c1c[nH]c2ccccc12 [tivantinib],1 µM,1 µM,1 µM,1 µM,1 µM,≤ 0.3 µM,1 µM,1 µM,1 µM,1 µM
COc1c(C)cnc(Cn2cc(C#CCC(C)(C)O)c3c(Cl)nc(N)nc32)c1C,≤ 0.3 µM,≤ 0.3 µM,≤ 0.3 µM,≤ 0.3 µM,≤ 0.3 µM,≤ 0.3 µM,≤ 0.3 µM,≤ 0.3 µM,≤ 0.3 µM,≤ 0.3 µM
Nc1ccc(-c2ccc3ncc4ccc(=O)n(-c5cccc(C(F)(F)F)c5)c4c3c2)cn1 [Torin 2],≤ 0.3 µM,≤ 0.3 µM,≤ 0.3 µM,≤ 0.3 µM,≤ 0.3 µM,≤ 0.3 µM,≤ 0.3 µM,≤ 0.3 µM,≤ 0.3 µM,≤ 0.3 µM
CC(=O)NC1=NN(C(C)=O)C(C)(c2ccccc2)S1 (stereo not given),9 µM,3 µM,9 µM,3 µM,3 µM,3 µM,9 µM,3 µM,3 µM,3 µM
CC(C)n1c(/C=C/[C@@H](O)C[C@@H](O)CC(=O)O)c(-c2ccc(F)cc2)c2ccccc21.CC(C)n1c(/C=C/[C@H](O)C[C@H](O)CC(=O)O)c(-c2ccc(F)cc2)c2ccccc21 [Fluvastatin sodium],1 µM,1 µM,1 µM,1 µM,1 µM,≤ 0.3 µM,1 µM,≤ 0.3 µM,1 µM,1 µM
Oc1cccc(Nc2ccnc3cc(-c4cccc(CN5CCOCC5)c4)sc23)c1 [LCB 03-0110 dihydrochloride],1 µM,1 µM,3 µM,3 µM,1 µM,3 µM,3 µM,3 µM,3 µM,3 µM
COc1cc(C(=O)N2CCC(N3CCN(C)CC3)CC2)ccc1Nc1ncc2c(n1)N(C)c1ccccc1C(=O)N2C,1 µM,1 µM,1 µM,3 µM,1 µM,3 µM,3 µM,1 µM,3 µM,1 µM
Cc1cc(/N=N/c2ccc(S(=O)(=O)Nc3ccccn3)cc2)c(N)cc1O,9 µM,3 µM,3 µM,9 µM,9 µM,3 µM,9 µM,3 µM,9 µM,9 µM
CO[C@H]1C=CC=C(C)C(=O)NC2=CC(=O)C(NCCN(C)C)=C(C[C@@H](C)C[C@H](OC)[C@H](O)[C@@H](C)C=C(C)[C@@H]1OC(N)=O)C2=O [17-DMAG hydrochloride],≤ 0.3 µM,≤ 0.3 µM,≤ 0.3 µM,≤ 0.3 µM,≤ 0.3 µM,≤ 0.3 µM,≤ 0.3 µM,≤ 0.3 µM,≤ 0.3 µM,≤ 0.3 µM
COCc1c(C(C)C)nc(C(C)C)c(/C=C/[C@@H](O)C[C@@H](O)CC(=O)O)c1-c1ccc(F)cc1 [cerivastatin],≤ 0.3 µM,≤ 0.3 µM,≤ 0.3 µM,≤ 0.3 µM,≤ 0.3 µM,≤ 0.3 µM,≤ 0.3 µM,≤ 0.3 µM,≤ 0.3 µM,≤ 0.3 µM
CC1(C)CC(=O)C2=C(C1)NC(=S)NC2c1cccc(O)c1 (stereo not given) [Dimethylenastron],1 µM,1 µM,1 µM,1 µM,1 µM,1 µM,3 µM,1 µM,1 µM,1 µM
CC[C@@H]1C(=O)N(C)c2cnc(Nc3ccc(C(=O)NC4CCN(C)CC4)cc3OC)nc2N1C1CCCC1,≤ 0.3 µM,1 µM,≤ 0.3 µM,≤ 0.3 µM,≤ 0.3 µM,≤ 0.3 µM,≤ 0.3 µM,≤ 0.3 µM,≤ 0.3 µM,≤ 0.3 µM
O=C(Cc1ccc(-c2ccc(OCCN3CCOCC3)cc2)cn1)NCc1ccccc1,≤ 0.3 µM,≤ 0.3 µM,≤ 0.3 µM,≤ 0.3 µM,≤ 0.3 µM,≤ 0.3 µM,≤ 0.3 µM,≤ 0.3 µM,≤ 0.3 µM,≤ 0.3 µM
Nc1ccn([C@@H]2O[C@H](CO)[C@@H](O)[C@@H]2O)c(=O)n1 [cytarabine],≤ 0.3 µM,≤ 0.3 µM,≤ 0.3 µM,≤ 0.3 µM,≤ 0.3 µM,≤ 0.3 µM,1 µM,1 µM,≤ 0.3 µM,≤ 0.3 µM

SMILES,lowest phenotypically active concentration (HepG2-ACTB-RAB5A),lowest phenotypically active concentration (HepG2-CANX-COX4),lowest phenotypically active concentration (HepG2-GM130-SQSTM1),lowest phenotypically active concentration (HepG2-TP53BP1-CLTA),lowest phenotypically active concentration (HepG2-TUBA1B-RELA),lowest phenotypically active concentration (WPMY1-ACTB-RAB5A),lowest phenotypically active concentration (WPMY1-CANX-COX4),lowest phenotypically active concentration (WPMY1-GM130-SQSTM1),lowest phenotypically active concentration (WPMY1-TP53BP1-CLTA),lowest phenotypically active concentration (WPMY1-TUBA1B-RELA)
CC(=O)NCC(=O)N1[C@@H]2CC[C@H]1c1ccc(Nc3ncc(C(F)(F)F)c(NC4CCC4)n3)cc12,≤ 0.3 µM,≤ 0.3 µM,≤ 0.3 µM,≤ 0.3 µM,≤ 0.3 µM,≤ 0.3 µM,≤ 0.3 µM,≤ 0.3 µM,≤ 0.3 µM,≤ 0.3 µM
c1ccc2c(c1)Cc1c(Nc3ccc4c(c3)OCCO4)n[nH]c1-2,3 µM,3 µM,9 µM,3 µM,3 µM,3 µM,3 µM,3 µM,3 µM,3 µM
Nc1ncn([C@@H]2O[C@H](CO)[C@@H](O)[C@H]2O)c(=O)n1 [5-Azacytidine],≤ 0.3 µM,≤ 0.3 µM,≤ 0.3 µM,≤ 0.3 µM,1 µM,3 µM,3 µM,1 µM,3 µM,3 µM
O=C(CCCc1ccc(-c2ccccc2F)cc1)Nc1ccc(O)cc1,3 µM,3 µM,3 µM,9 µM,3 µM,1 µM,1 µM,1 µM,1 µM,1 µM
CCC1=C[C@@H]2CN(C1)Cc1c([nH]c3ccccc13)[C@@](C(=O)OC)(c1cc3c(cc1OC)N(C)[C@H]1[C@@](O)(C(=O)OC)[C@H](OC(C)=O)[C@]4(CC)C=CCN5CC[C@]31[C@@H]54)C2 [vinorelbine],≤ 0.3 µM,≤ 0.3 µM,≤ 0.3 µM,≤ 0.3 µM,≤ 0.3 µM,≤ 0.3 µM,≤ 0.3 µM,≤ 0.3 µM,≤ 0.3 µM,≤ 0.3 µM
COc1cc(OC2CCN(C)CC2)ccc1Nc1ncc2c(n1)n(C1CCCC1)c(=O)n2C,3 µM,9 µM,3 µM,9 µM,9 µM,9 µM,9 µM,9 µM,9 µM,9 µM
C[C@@H]1COCCN1c1cc(C2(S(C)(=O)=O)CC2)nc(-c2cccc3[nH]ccc23)n1,≤ 0.3 µM,1 µM,1 µM,1 µM,1 µM,≤ 0.3 µM,≤ 0.3 µM,1 µM,1 µM,3 µM
CC(C)(C)Nc1nc(Nc2ccc(C(N)=O)cc2)cc(N)c1C#N,3 µM,3 µM,3 µM,3 µM,3 µM,3 µM,9 µM,3 µM,3 µM,9 µM
COc1cc(N2CCOCC2)ccc1Nc1ncc(Cl)c(Nc2ccccc2NS(C)(=O)=O)n1,3 µM,3 µM,3 µM,3 µM,3 µM,9 µM,9 µM,9 µM,9 µM,3 µM
C[C@@H](CN1CCC(n2c(=O)[nH]c3cc(Cl)ccc32)CC1)NC(=O)c1ccc2ccccc2c1,9 µM,9 µM,9 µM,9 µM,3 µM,9 µM,9 µM,9 µM,9 µM,9 µM
O=C(CCCCCCC(=O)Nc1cccnc1)NO [Pyroxamide],3 µM,3 µM,3 µM,3 µM,3 µM,9 µM,3 µM,3 µM,3 µM,3 µM
O=C1NCCN1CCN1CCC(c2cn(-c3ccc(F)cc3)c3ccc(Cl)cc23)CC1 [sertindole],9 µM,9 µM,3 µM,3 µM,3 µM,9 µM,3 µM,9 µM,9 µM,3 µM
OC[C@H]1O[C@@H](n2cnc3c(NCc4ccco4)ncnc32)[C@H](O)[C@@H]1O [Kinetin riboside],1 µM,1 µM,3 µM,3 µM,1 µM,1 µM,3 µM,1 µM,1 µM,3 µM
NCC(=O)Nc1ccc(-n2nc(C(F)(F)F)cc2-c2ccc3c(ccc4ccccc43)c2)cc1,1 µM,1 µM,3 µM,1 µM,1 µM,≤ 0.3 µM,1 µM,1 µM,≤ 0.3 µM,≤ 0.3 µM
COc1ccc2cc1Oc1ccc(cc1)C[C@H]1c3cc(c(OC)cc3CCN1C)Oc1c(OC)c(OC)cc3c1[C@H](C2)N(C)CC3 [Tetrandrine],1 µM,3 µM,≤ 0.3 µM,1 µM,≤ 0.3 µM,1 µM,1 µM,≤ 0.3 µM,3 µM,1 µM
C/C=C1\NC(=O)[C@H]2CSSCCC=C[C@H](CC(=O)N[C@H](C(C)C)C(=O)N2)OC(=O)[C@H](C(C)C)NC1=O,≤ 0.3 µM,≤ 0.3 µM,≤ 0.3 µM,≤ 0.3 µM,≤ 0.3 µM,≤ 0.3 µM,≤ 0.3 µM,≤ 0.3 µM,≤ 0.3 µM,≤ 0.3 µM
C[C@H]1COCCN1c1cc(C2(S(=O)(=O)C3CC3)CC2)nc(-c2ccc(NC(=S)NCCO)cc2)n1,≤ 0.3 µM,≤ 0.3 µM,≤ 0.3 µM,≤ 0.3 µM,1 µM,≤ 0.3 µM,≤ 0.3 µM,≤ 0.3 µM,≤ 0.3 µM,≤ 0.3 µM
Cc1ccc(-n2nc(C(C)(C)C)cc2NC(=O)Nc2ccc(OCCN3CCOCC3)c3ccccc23)cc1,1 µM,3 µM,3 µM,3 µM,≤ 0.3 µM,3 µM,1 µM,1 µM,9 µM,1 µM
O=C(CCCCCN1C(=O)c2cccc3cccc(c23)C1=O)NO [Scriptaid],≤ 0.3 µM,1 µM,≤ 0.3 µM,≤ 0.3 µM,≤ 0.3 µM,1 µM,1 µM,1 µM,1 µM,1 µM
